# Assay outcomes (PubChem BioAssay)
# TRPV1 potentiator: human TRPV1 potentiation. potentiation, % at 8.33 µM. Q8NER1. TRPV1-expressing cells, Fluo-8 calcium influx, capsaicin EC20 potentiation. 320,000 tested, 0.02% active. AID 540277; in the data active means potentiation above about 80%; inconclusive means between about 30% and that limit; further: 0% is about no effect
# Target sequence (Q8NER1 whole entry, looked up): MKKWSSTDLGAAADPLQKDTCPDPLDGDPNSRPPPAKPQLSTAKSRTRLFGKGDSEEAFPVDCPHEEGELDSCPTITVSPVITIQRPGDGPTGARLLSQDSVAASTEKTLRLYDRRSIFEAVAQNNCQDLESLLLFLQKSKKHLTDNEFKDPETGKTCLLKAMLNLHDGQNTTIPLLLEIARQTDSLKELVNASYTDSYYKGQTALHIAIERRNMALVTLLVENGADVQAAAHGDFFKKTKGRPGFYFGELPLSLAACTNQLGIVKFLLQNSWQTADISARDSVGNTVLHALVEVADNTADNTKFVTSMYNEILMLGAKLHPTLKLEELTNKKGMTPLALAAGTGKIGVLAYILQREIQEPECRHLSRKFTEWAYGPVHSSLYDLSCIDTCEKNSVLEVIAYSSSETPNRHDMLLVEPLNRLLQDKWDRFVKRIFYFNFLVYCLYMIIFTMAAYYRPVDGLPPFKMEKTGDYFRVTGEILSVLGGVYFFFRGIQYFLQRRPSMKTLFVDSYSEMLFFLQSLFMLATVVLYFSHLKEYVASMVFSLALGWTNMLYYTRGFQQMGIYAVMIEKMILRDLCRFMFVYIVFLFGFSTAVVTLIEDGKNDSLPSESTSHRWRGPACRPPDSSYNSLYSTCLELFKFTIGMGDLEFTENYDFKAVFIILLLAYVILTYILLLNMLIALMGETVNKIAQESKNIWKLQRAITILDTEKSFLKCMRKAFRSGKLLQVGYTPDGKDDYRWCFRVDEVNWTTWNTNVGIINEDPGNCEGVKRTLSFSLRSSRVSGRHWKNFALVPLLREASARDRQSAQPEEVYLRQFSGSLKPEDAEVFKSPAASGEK
#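 TRPV1-expressing cells were cultured overnight at 35.5C and loaded with Fluo-8 calcium dye for 40 to 90 min at room temperature. After a 10 s baseline, compound was added and calcium influx was read kinetically for 3 min (ex 480/em 520 nm).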
# ELG1 repair inh: inhibitors of ELG1-dependent DNA repair in HEK293T cells. 330,000 tested, 2.3% active. HEK293T ELG1-luciferase reporter, luminescence, 16 h; DNA damage induced by 5-fluorouridine. Potency, µM (doses to about 46.1 µM), for inactives: at the top dose activity change, negative = inhibition, usual class: inhibitors. AID 504467; further: potency means the concentration at half of the fitted maximal effect; on the % scale 0 is the no-effect control and ±100 the full control effect; nearly all actives have a fitted effect of over 55% in size
#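 5-Fluorouridine DNA damage + compound/DMSO, 2,000 cells/well, 16 h, 37 °C/5% CO2. ONE-Glo, 30 min RT, luminescence. Readout = decrease in reporter signal.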
# FUS suppressor: rescues growth of FUS-expressing yeast. S. cerevisiae FUS-expressing, growth rescue, OD600, 24 h. Potency, µM (titrated, usually from 76.6 µM), hits mostly activators. 390,000 tested, 0.24% active;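 further: potency means the concentration at half of the fitted maximal effect; plate controls were DMSO vehicle for no effect and reference control for full effect; nearly all actives have a fitted effect of over 55% in size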
#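 Cultures pregrown in 2.5% raffinose medium are shifted to minimal medium containing 2% galactose to express toxic FUS. Compounds are tested at several concentrations. After 24hr at 30C, growth is quantified at 600 nm absorbance.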
# Giardia kill: Giardia lamblia killing | 340,000 tested, 0.15% active | activity change, % at 7.66 µM, hits read low | AID 540267 | Giardia lamblia trophozoite viability; in the data active means activity change below about -80%; inconclusive means between about -30% and that limit;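 further: parasites exposed to compound for two days anaerobically before the ATP read; on the % scale 0 is the no-effect control and ±100 the full control effect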
#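 Giardia trophozoites, 100 cells per well, were exposed to compounds for 48 hrs at 37 deg C under anaerobic conditions; viability was then read as ATP content by bioluminescence after 15-30 min at room temperature.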
# TRPV1 agonist: agonists of human vanilloid receptor 1 (TRPV1). TRPV1-expressing cells, Fluo-8 calcium influx, agonist mode. Q8NER1. activation, % at 8.33 µM. AID 540275. 320,000 tested, 0.19% active; in the data active means activation above about 80%; inconclusive means between about 30% and that limit; further: 0% is about no effect
#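 TRPV1-expressing cells were cultured overnight at 35.5C and loaded with Fluo-8 calcium dye for 40 to 90 min at room temperature. After a 10 s baseline, compound was added and calcium influx was read kinetically for 3 min (ex 480/em 520 nm).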
# * = called active by the depositor; i = inactive; u = inconclusive; x = no result shown. In the library only some 2.3% were active in any assay of this set; here they are far more common. Unless noted, the call rests on the fitted dose curve; in most records, active means well fitted curve in the direction sought with a large enough effect; inconclusive means small, poorly fitted or top-dose-only effect, or another doubt; inactive means no such curve, though single readings can be large; an effect the other way counts as inactive or inconclusive.
SMILES,TRPV1 potentiator,ELG1 repair inh,FUS suppressor,Giardia kill,TRPV1 agonist
Cc1ccc(C(=O)O)cc1NC1(c2ccccc2)C(=O)c2ccccc2C1=O,x,x,i,x,x
COc1ccc(NC2c3ncccc3C(=O)N2Cc2cccs2)cc1 (stereo not drawn),-31,2%,i,-5,u
CCc1ccc(NC(=O)CCS(=O)(=O)c2ccc3c(c2)oc(=O)n3C)cc1,x,x,i,x,x
COc1ccc(N(C)S(=O)(=O)c2cccc(C(=O)Nc3nc(C)c(C(C)=O)s3)c2)cc1,-11,10µM*,i,-28,u
COc1ccc(-c2cc(NC=O)c3ncc(-c4cccc(OC)c4)n3c2)cc1,x,x,i,x,x
CC[n+]1ccccc1/C=C1\Sc2ccc(C)cc2N1C,-9,2.1µM*,i,4,3
CC(=O)Nc1ccc(NC(=O)COc2cc(O)c3c(c2)OC(C)(C)CC3=O)cc1,-11,15%,i,7,u
Cc1cc(C(=O)CN2C(=O)c3ccccc3S2(=O)=O)c(C)n1CC1CCCO1 (stereo not drawn),-5,5.2µM*,i,u,0
Cc1ccc(NC(C)C(=O)N/N=C/c2ccc([N+](=O)[O-])s2)cc1 (stereo not drawn),-12,u,i,-84*,12
CCCCOc1ccccc1NC(=O)CC1Sc2ccccc2NC1=O (stereo not drawn),x,x,i,x,x
COc1ccc(CN2CCN(C(=O)CCC(=O)Nc3nnc(C4CCCCC4)s3)CC2)cc1F,-34,5.8µM*,i,-6,5
CCN(C)C1CN(Cc2cn(Cc3cccc(C(F)(F)F)c3)nn2)S(=O)(=O)C1 (stereo not drawn),x,x,i,x,x
CCOC(=O)C1CCCCN1S(=O)(=O)c1ccc2c(c1)CC(C)N2C(=O)C1CCC1 (stereo not drawn),-49,-7%,25µM*,-23,u
Cc1ccc(NC(=O)N(Cc2ccc3c(c2)OCO3)Cc2cc3cc4c(cc3[nH]c2=O)OCCO4)cc1,-6,21µM*,i,-13,2
COc1ccc(NC(=O)c2ccc3c(c2)NC(=O)CS3)cc1S(=O)(=O)Nc1ccc(Br)cc1,0,12µM*,i,12,-4
COc1ccc(-n2nc(C(=O)Nc3ccccn3)c3c4ccccc4n(C)c3c2=O)cc1,x,x,i,x,x
COc1ccc2nc(NC(=O)CCc3cc(OC)c(OC)c(OC)c3)sc2c1,10,10µM*,i,5,5
COc1ccc(C2=Nc3ccc(OC(F)(F)F)cc3NC(c3cccnc3)=N2)cc1,x,x,i,x,x
O=C(Nc1ccc2oc(-c3ccccc3F)nc2c1)c1ccccc1Cl,x,x,i,x,x
Cn1c(NCc2ccco2)nc2c1c(=O)n(Cc1ccc(Br)cc1)c(=O)n2C,-14,18µM*,i,11,u
O=C(Nc1ccc(-n2cccn2)cc1)C1CCCCN1Cc1cccc2c1OCO2 (stereo not drawn),-6,8.2µM*,i,39,u
O=C1c2c(O)ccc(O)c2C(=O)c2c(NCCNCCO)ccc(NCCNCCO)c21,-2,11µM*,28µM*,-3,-1
Cn1c(Sc2ccc(Cl)cc2)c(C=O)c2ccccc21,16,7.3µM*,i,-14,13
CCOC(=O)c1c(NC(=O)N/N=C/c2ccc(O)c(OC)c2)sc(C(C)=O)c1C,-1,4.6µM*,x,x,2
O=C(/C=C/[C@H]1O[C@@H](n2ccc(=O)[nH]c2=O)[C@H](O)[C@@H]1O)NCCN1CCOCC1,x,x,i,x,x
SMILES,TRPV1 potentiator,ELG1 repair inh,FUS suppressor,Giardia kill,TRPV1 agonist
COc1ccccc1CNC(=O)C1CCCN(c2nc3ccccc3n3cccc23)C1 (stereo not drawn),x,x,i,x,x
COC(=O)c1cc2c(ccn2-c2ccc(F)cc2)n1CC(=O)N1CCN(C(=O)c2ccco2)CC1,-5,16µM*,i,-12,14
COc1ccccc1N(C)S(=O)(=O)c1ccc(C(=O)Nc2ccncc2)cc1,-21,12µM*,i,-7,u
COc1ccc(NC(=O)Nc2cccc3c2O[C@H](CN(C)C(=O)Nc2ccccc2)[C@@H](C)CN([C@H](C)CO)C3=O)cc1,x,u,i,-7,x
Clc1ccc(OCc2nnc(SCc3nc4ccccc4[nH]3)n2Cc2ccco2)cc1,5,16µM*,u,-8,-1
CCC(=O)n1nc(NCc2ccc(OC)c(OC)c2)nc1NCc1ccc(OC)c(OC)c1,4,10µM*,i,3,0
COc1ccc2nc(N=Nc3ccc(N(C)C)cc3)sc2c1,5,u,i,-82*,-5
COc1cc2c(cc1OC)C(COc1ccc3c(C)cc(=O)oc3c1)N(C(=O)c1cc(Cl)ccc1OC)CC2 (stereo not drawn),x,x,i,x,x
CCc1nn(CC(=O)NCc2ccc(OC)c(OC)c2)c(=O)c2cc3sc(C)cc3n12,x,x,i,x,x
CCC(=O)N1CCc2cc(S(=O)(=O)NCCC(=O)Nc3cccc(SC)c3)ccc21,x,x,i,x,x
O=C(Nc1cccc(NC(=O)c2ccco2)c1)c1ccc([N+](=O)[O-])cc1,-2,12µM*,i,-2,2
O=C(Nc1ccc(Cc2ccncc2)cc1)c1ccc(S(=O)(=O)N2CCOCC2)cc1,-9,13µM*,i,8,u
CCCC(=O)N1CCN(c2ccc(C(=O)c3ccc(OC)c(Br)c3)cc2F)CC1,4,u,x,x,0
O=C(CNC(=O)c1ccccc1F)N/N=C/c1cc(Br)ccc1OCc1ccccc1,-5,8.2µM*,i,u,8
O=c1oc2ccc(Br)cc2cc1-c1nc2c(s1)CCc1ccccc1-2,x,x,x,4,x
O=C(C1=C[C@H](c2ccc3c(c2)OCO3)C[C@H](OCc2ccc(CO)cc2)O1)N1CCN(Cc2ccc3c(c2)OCO3)CC1,11,16µM*,i,13,5
Cn1c(=O)c2c(nc(SCCCC#N)n2Cc2c(F)cccc2Cl)n(C)c1=O,17,16µM*,i,32,9
CC(C)(C)c1ccc(C(=O)Nc2sc3c(c2C(=O)O)CCC3)cc1,5,3.7µM*,i,3,12
COC(=O)c1sccc1S(=O)(=O)N(CC(=O)NCc1ccccc1)c1ccc(C)cc1,x,x,i,x,x
NC(=O)[C@H](Cc1cc2ccccc2s1)NC(=O)[C@@H]1CC2(CC(c3cccc(NC(=O)[C@@H]4CCC(=O)N4)c3)=NO2)CN1C(=O)/C=C/Sc1ccccc1 (stereo partly drawn),-1,-10%,28µM*,13,1
Cc1csc(NC(=O)c2cc(-c3ccco3)nc3ccccc23)n1,2,21µM*,i,-5,-9
COc1ccccc1-c1cc(NC(=O)COc2ccccc2Cl)n(-c2ccccc2)n1,x,x,i,x,x
COc1ccc(C(=O)CSc2nc(C)cc(C)c2C(=O)Nc2ccccc2C)cc1,x,x,i,x,x
CC(NC(=O)c1cccc(NC(=O)c2nsc3ccccc23)c1)c1ccccc1 (stereo not drawn),x,x,i,x,x
CN(C)c1ccc(C=C2SC(=S)NC2=O)cc1,x,x,i,-23,x
